This note sets out measurements from the supplement of paper PMC8699584.

± gives the standard deviation of the averaged measurements.

This experiment deals with Mv4-11. The experiment can be described thus: cell viability relative to DMSO control (bortezomib = 0%); higher = less growth inhibition. Conditions: 10 nM; 72 h. The method, boiled down:
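FLT3-ITD+ acute myeloid leukemia cells were dispensed onto a library of 679 approved and investigational compounds in 384-well plates, at 1000 cells per well in 50 µL and a single 10 nM dose, for 72 h. The screen was run in duplicate. Cell viability was read by CellTiter-Glo luminescence on an EnVision reader. Values were converted to percentages by per-plate linear regression between DMSO-treated cells (100%) and positive-control-treated cells (0%).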
As for `COc1cc(N2CCC(N3CCN(C)CC3)CC2)ccc1Nc1ncnc(Nc2ccccc2S(=O)(=O)C(C)C)n1`, the cell viability was found to be 98.6 ± 15%.

Consider `Cc1cc(O)c2c(c1)C(=O)c1cc(O)cc(O)c1C2=O` [Emodin], for which the cell viability was found to be 99.1 ± 2.6%.

On to `C=CC(=O)Nc1cc2c(Nc3ccc(F)c(Cl)c3)ncnc2cc1OCCCN1CCOCC1` [Canertinib (CI-1033)], for which the cell viability is 111.9 ± 0.6%. Consider `Cc1ncc(-c2ccnc(Nc3ccc(S(C)(=O)=O)cc3)n2)n1C(C)C`, for which the cell viability is 122 ± 13%. On to `Nc1nccc(Oc2ccc3c(C(=O)Nc4cccc(C(F)(F)F)c4)cccc3c2)n1`, for which the cell viability is 117 ± 8.5%.

Turning to `N#Cc1ccc2[nH]c(O)c(-c3ccc(CN4CCOCC4)cn3)c2c1`, the cell viability came to 106 ± 5.3%. For `CCC(=O)N1CCN(c2ccc(-n3c(=O)ccc4cnc5ccc(-c6cnc7ccccc7c6)cc5c43)cc2C(F)(F)F)CC1` [Torin 1], the cell viability came out at 108 ± 6.9%. The value for `COc1ccc(C(=C2C(=O)Nc3ccccc32)c2ccc(OC)cc2)cc1` was 103 ± 5%.

As to `O=C1Cc2c([nH]c3ccc(Br)cc23)-c2ccccc2N1` [Kenpaullone], the cell viability came out at 111 ± 5.9%.

Consider `CCOc1cc2ncc(C#N)c(Nc3ccc(OCc4ccccn4)c(Cl)c3)c2cc1NC(=O)/C=C/CN(C)C` [Neratinib(HKI-272)], for which the cell viability was determined as 100 ± 3.7%. The value for `CC(C)(C)[Si](C)(C)Oc1ccc2oc(=O)c3c(c2c1)CCCN3` was 108 ± 14%; that for `COc1ccc(S(=O)(=O)N(CCO)c2ccccc2CN(C)C/C=C/c2ccc(Cl)cc2)cc1` [KN-93 Phosphate] was 101 ± 5.2%; that for `CCN(CC)CCNC(=O)c1c(C)[nH]c(/C=C2\C(=O)Nc3ccc(F)cc32)c1C` [Sunitinib Malate] was 97.8 ± 4.2%. The figure for `C[C@@H](Oc1ccc2[nH]nc(/C=C/c3cnn(CCO)c3)c2c1)c1c(Cl)cncc1Cl` is 105 ± 3.5%; for `CNC(=O)c1cc(Oc2ccc(NC(=O)c3cccc(C(F)(F)F)c3)cc2)ccn1` it is 103 ± 4.9%; for `N#Cc1c(-c2ccccc2)cc(-c2cc(Br)ccc2O)[nH]c1=O` it is 114 ± 9.7%.

In the case of `O=C(Nc1ccc2[nH]nc(-c3ccncc3)c2c1)[C@@H]1CCN(CC(=O)N2CCN(c3ccc(-c4ncccn4)cc3)CC2)C1`, the cell viability was 95.8 ± 19%. As to `CCCCCCCCCCCCCC#CC(=O)[C@@H]1COC(C)(C)N1C(=O)OC(C)(C)C`, the cell viability amounted to 132 ± 1.6%. The value for `Cc1cc(Nc2cc(N3CCN(C)CC3)nc(/C=C/c3ccccc3)n2)n[nH]1` was 105 ± 9.9%; that for `COc1cc2nccc(Oc3ccc(NC(=O)C4(C(=O)Nc5ccc(F)cc5)CC4)cc3)c2cc1OC` [XL184(Cabozantinib malate)] was 42 ± 6.5%.
